Common to all, as to experiment: NCI-60 one-dose screen, 48 h (100 = growth as untreated, 0 = no growth, -100 = all killed)
Details in all cases: 10 µM unless noted

In assay [1] the test system is SR leukemia.
Assay [2] deals with RPMI-8226 leukemia.
Assay [3] has as its system OVCAR-5 ovarian.
The subject of assay [4] is OVCAR-4 ovarian.
Assay [5] concerns SK-OV-3 ovarian.
Assay [6] concerns IGROV1 ovarian.
Assay [7] concerns OVCAR-3 ovarian.
Assay [8] deals with HS 578T breast.
Assay [9] deals with NCI/ADR-RES ovarian.
Assay [10] concerns OVCAR-8 ovarian.

Structures are written as SMILES. About 83,000 compounds went through this panel and 20% of them were active in at least one assay; those are over-represented in the sample as a whole.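 Plates (96-well) were seeded with cells, treated with compound at one concentration, and incubated for 48 hours before percent growth was determined.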 A number with no mark means an inactive call. The source made the active and inactive calls. How the source made its calls: active means growth percent below 10; inactive means the rest.

This is an account of results in PubChem BioAssay (NCI).

For `O=[N+]([O-])c1ccc2[nH]cc(-c3c4ccccc4cc4[nH]c5ccc([N+](=O)[O-])cc5c34)c2c1`, the growth was 10.2% in [1]; 11.6% in [2]; 67.8% in [3]; 26.7% in [4]; 64.4% in assay [5]; 18.7% in [6]. The figures for the growth in assay [7], in assay [8] and in assay [9] were -7.76% (active), 30.4% and 8.13% (active), respectively.

With `CCOC(=O)Nc1cc(-c2ccc(C)c(NS(C)(=O)=O)c2)nn2c(C)nnc12`, the growth in [1] was 24.9%; in [2], -20.4% (active); in [3], 32.2%; in assay [4], 22.8%; in assay [5], 4.31% (active); in assay [6], -45.6% (active). The growth in assay [7] is -10.4% (active); in [8] it was 9.38% (active); in assay [9], 53.3%.

As to `CCNCCCn1c2c(c3ccc(F)cc3c1=O)C(=O)c1cc(OC)cnc1-2`, the growth is -4.37% (active) in [1]; -25.7% (active) in [2]; -15.1% (active) in assay [10]; -4.39% (active) in assay [4]; -30.4% (active) in assay [5]; 2.58% (active) in [6]. Further, the figures for the growth in assay [7], in assay [8] and in assay [9] were -16.9% (active), 14.9% and -29.4% (active), respectively.

For `N#Cc1c(-c2ccccc2)cc(-c2ccccc2)n(CCC(=O)O)c1=O`, the growth was 19.8% in assay [1]; 50.3% in [2]; 50.3% in [10]; 90.8% in [4]; 92% in [5]; 50.2% in assay [6]. Further, the growth in assay [7] is 14.8%; in assay [8], 58.2%; in assay [9] it was 33.7%.

In the case of `[N-]=[N+]=NCc1ncc(-c2ccc(C(F)(F)F)cc2)c(NC2CCCCCC2)n1`, the growth in assay [1] is 5.36% [50 µM] (active); in assay [2] it was 53.3% [50 µM]; in assay [10] it was 70.8% [50 µM]; in assay [4] it was 88.3% [50 µM]; in assay [5], 90.1% [50 µM]; in assay [6] it was 75.9% [50 µM]. Besides, the figures for the growth in [7], in assay [8] and in assay [9] were 61.4% [50 µM], 83.1% [50 µM] and 88.4% [50 µM], respectively.

Turning to `Cc1ccc(/C=C(/C#N)n2nnc3ncccc32)cc1`, the growth in assay [1] is 15.2%; in [2], 7.18% (active); in assay [10] it was -1.49% (active); in [4], 25.7%; in assay [5], 14.2%; in [6] it was 19.3%. The results for the growth in assay [7], in [8] and in assay [9] were -15% (active), 0.782% (active) and 2.09% (active), respectively.

With `Cc1ccc(-c2c3c(N)c4c(nc3nc3c2c(C)nn3-c2ccccc2)CCC4)cc1`, the growth in assay [1] is 6.66% (active); in assay [2], 85.6%; in assay [10], 88%; in assay [4], 124%; in [5] it was 96.4%; in assay [6], 96.3%. Moreover, the growth in [7] is 102%; in [8] it was 87.9%; in [9] it was 85.7%.

`NS(=O)(=O)N(c1cc(C(F)(F)F)cc(C(F)(F)F)c1)C1CCN(Cc2ccc(C(F)(F)F)cc2)CC1`: the growth in [1] is -6.79% (active); in [2], 31.7%; in [3], 38.6%; in [4], 31.6%; in [5] it was 4.55% (active); in [6], 21.7%. In addition, the results for the growth in assay [7], in [8] and in assay [9] were 15%, 25.2% and 58.2%, respectively.

On to `COc1cnc2c(c1)C(=O)c1c-2n(CCCNC(C)C)c(=O)c2cc(F)ccc12`, for which the growth in assay [1] was -13.4% (active); in [2] it was -28.1% (active); in assay [10] it was -14.2% (active); in assay [4], -0.201% (active); in assay [5], -33.3% (active); in assay [6], -5.18% (active). Further, the growth was -30.2% (active) in assay [7], 16% in assay [8] and -16.1% (active) in assay [9].

With `Cc1cn(C(C=O)OC(C=O)CO)c(=O)[nH]c1=O` (stereo not drawn), the growth was 93.9% in [1]; 107% in assay [2]; 111% in assay [3]; 96.9% in assay [4]; 103% in [5]; 102% in [6]. For the same molecule, the growth was 109% in [7], 103% in assay [8] and 107% in [9].

With `CCCCCCCCCCCCCCCCCC1=NC(C)(CO)CO1` (stereo not drawn), the growth in assay [1] was 118%; in assay [2], 86.7%; in assay [10] it was 97.6%; in [3] it was 90.5%; in [5], 97.8%; in assay [6], 101%. For the same molecule, the growth in [7] is 95.3%; in assay [8], 92.5%; in assay [9], 85.8%.

Turning to `COc1c(Br)cc(C(c2cc(Br)c(OC)c(Br)c2)c2ccccc2C(=O)O)cc1Br`, the growth in [1] was 80.9%; in assay [2] it was 88.7%; in assay [10], 102%; in [3], 99.1%; in [5], 106%; in assay [6], 95.7%. Moreover, the growth is 109% in assay [7], 101% in [8] and 98.8% in [9].

With `O=C(NN1C(=O)c2cc(C(=O)O)c(C(=O)O)cc2C1=O)c1ccncc1`, the growth in [1] was 119%; in assay [2] it was 103%; in [10] it was 112%; in assay [4], 116%; in assay [5] it was 110%; in assay [7], 131%. Also, the growth in [8] is 104%; in assay [9], 116%.

With `Oc1ccccc1/C=N/N1CCCCCC1`, the growth was 99.3% in [1]; 99.6% in [2]; 116% in assay [10]; 105% in assay [3]; 112% in assay [5]; 108% in assay [7]. Also, the growth in assay [8] is 114%; in assay [9], 101%.

With `Cc1ccc(C(=O)Cc2ccccc2)c(O)c1`, the growth is 83% in assay [1]; 115% in assay [2]; 104% in assay [10]; 107% in [4]; 127% in assay [5]; 107% in assay [6]. The growth is 110% in assay [7], 107% in assay [8] and 108% in [9].
